Source: PubChem BioAssay (National Center for Advancing Translational Sciences (NCATS))
Tau filament bind = qHTS Assay for Tau Filament Binding | Microtubule-associated protein tau (Homo sapiens), P10636 | recombinant tau filaments, thioflavin S fluorescence, 15 h; filaments grown with octadecylsulfate alongside compound | Potency, µM (top dose mostly 57.1 µM), inactives show top-dose activity change, negative = inhibition | 2% of 71,000 active | AID 596, 2007;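 also: potency is read from the fitted curve at half-maximal effect; % is scaled to controls: 0 for no effect and ±100 for the full control effect; actives lower thioflavin S fluorescence by blocking filaments or displacing dye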
Target sequence (P10636 whole entry, looked up): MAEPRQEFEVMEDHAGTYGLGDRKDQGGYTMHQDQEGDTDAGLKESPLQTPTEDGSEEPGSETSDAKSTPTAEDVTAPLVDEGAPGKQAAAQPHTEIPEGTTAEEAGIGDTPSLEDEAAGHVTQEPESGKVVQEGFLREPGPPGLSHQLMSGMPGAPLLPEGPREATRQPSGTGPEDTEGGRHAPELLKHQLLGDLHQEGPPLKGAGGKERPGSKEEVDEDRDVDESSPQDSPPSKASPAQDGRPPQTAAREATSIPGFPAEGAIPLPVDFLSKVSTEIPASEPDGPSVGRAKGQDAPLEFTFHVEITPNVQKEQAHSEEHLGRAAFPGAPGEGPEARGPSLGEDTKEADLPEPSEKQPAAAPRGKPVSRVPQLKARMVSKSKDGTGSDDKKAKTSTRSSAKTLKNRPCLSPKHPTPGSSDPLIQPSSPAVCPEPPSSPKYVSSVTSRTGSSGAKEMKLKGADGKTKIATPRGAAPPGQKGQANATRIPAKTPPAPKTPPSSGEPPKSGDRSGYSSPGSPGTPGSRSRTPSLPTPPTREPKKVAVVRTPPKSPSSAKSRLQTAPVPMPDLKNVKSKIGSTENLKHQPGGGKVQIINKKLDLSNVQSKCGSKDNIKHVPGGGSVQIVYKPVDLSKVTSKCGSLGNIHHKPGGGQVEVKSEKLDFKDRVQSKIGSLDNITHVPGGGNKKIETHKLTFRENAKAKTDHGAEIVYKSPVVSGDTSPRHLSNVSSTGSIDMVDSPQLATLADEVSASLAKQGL
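Assay mix: 1 uM His-tagged tau, 30 uM sodium octadecylsulfate, thioflavine S dye in HEPES/NaCl/DTT buffer. Compound is added prior to the inducer. Fluorescence after 15 h at 37 C.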
Pol III holo inh = qHTS Assay for Inhibitors of DNA Polymerase III Holoenzyme System; reconstituted DNA polymerase III holoenzyme replication, biochemical; Potency, µM (doses to about 57.1 µM), inactives show top-dose activity change, negative = inhibition; 0.25% of 71,000 active; AID 603, 2007; also: potency is read from the fitted curve at half-maximal effect; % is scaled to controls: 0 for no effect and ±100 for the full control effect
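Reconstituted *E. coli* holoenzyme (0.35 nM Pol III, 1 nM beta, 154 nM SSB, 2 nM primase) was preincubated with compound for 15 min at RT. Synthesis on 1.4 nM ssM13Gori ran 35 min, then was stopped with PicoGreen/EDTA and read as dsDNA fluorescence.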
TsaE inh = qHTS Assay for Inhibitors of YjeE. Potency, µM. 0.05% of 71,000 active. purified YjeE enzyme, qHTS inhibition assay. tRNA threonylcarbamoyladenosine biosynthesis protein TsaE (Escherichia coli (strain …
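Purified YjeE (10 uM) with BODIPY Texas Red-labeled ADP probe (2 uM); compounds pin-transferred, 15 min at room temperature. Binding inhibition read as decreased fluorescence polarization; ADP titration as control.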
15-hLO inh = qHTS Assay for Inhibitors of 15-hLO (15-human lipoxygenase); purified 15hLO-1, xylenol orange hydroperoxide absorbance; Potency, µM (doses to about 57.1 µM), for the others: at the top dose activity change, negative = inhibition, usual class: inhibitors; 1.4% of 74,000 active; AID 887, 2007; also: potency is read from the fitted curve at half-maximal effect; % is scaled to controls: 0 for no effect and ±100 for the full control effect; nearly all actives have a fitted effect of over 55% in size
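40 nM 15hLO-1 + cpd, 15 min RT; start w/ 50 uM AA (final), 6 min RT; stop/detect w/ 200 uM XO + 300 uM Fe(II) in 50 mM H2SO4, 30 min; A573/A405. Buffer 25 mM Hepes pH 7.5, 0.01% Triton X-100. No-enzyme wells as negative control.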
Hsp90 Hop PPI = qHTS Assay for Disrupters of an Hsp90 Co-Chaperone Interaction; Potency, µM (top dose mostly 57 µM), for inactives: at the highest dose activity change, negative = inhibition; Hsp90 C-terminal peptide / TPR2A (Hop) interaction, human; AID 595, 2007; 0.44% of 71,000 active; AlphaScreen TPR2A-His6 binding biotin-Hsp90 C-terminal peptide; active = well fitted curve in either direction with a large enough effect; inconclusive = small, poorly fitted or top-dose-only effect, or another doubt; also: potency is read from the fitted curve at half-maximal effect; % is scaled to controls: 0 for no effect and ±100 for the full control effect
* = called active by the depositor; ! = not confirmed by another sample; [ ] = dose if it differs, or a comment. Only some compounds are listed: those with a hit (about 3.3% of all), similar ones and a draw of the others. Unless noted, calls follow the shape of the dose curve; as a rule, active = well fitted curve in the direction sought with a large enough effect; inconclusive = small, poorly fitted or top-dose-only effect, or another doubt; inactive = no such curve, though single readings can be large; an effect the other way counts as inactive or inconclusive.

Results for Cc1ccc(S(=O)(=O)c2c(N)n(/N=C/c3ccco3)c3nc4ccccc4nc23)cc1C ?
Tau filament bind: 16µM*; Pol III holo inh: -2%; TsaE inh: inactive; 15-hLO inh: inconclusive; Hsp90 Hop PPI: -5%

What do the screens show for `O=C1c2ccccc2-c2nc3ncnn3c(-c3ccccc3Cl)c21`?
Tau filament bind: 13µM*; Pol III holo inh: -8%; TsaE inh: inactive; 15-hLO inh: 6%; Hsp90 Hop PPI: -7%

How did O=c1cc(-c2ccccc2)oc2cc(O[C@H]3O[C@H](CO)[C@@H](O)[C@H](O)[C@@H]3O)c(O)c(O)c12 do in these assays?
Tau filament bind: inconclusive; Pol III holo inh: -9%; TsaE inh: inactive; Hsp90 Hop PPI: -6%

How did CC(=O)N1CCc2cc(S(=O)(=O)CCC(=O)N3CCN(c4ccccn4)CC3)ccc21 do in these assays?
Tau filament bind: 8%; Pol III holo inh: -2%; TsaE inh: inactive; 15-hLO inh: -2%; Hsp90 Hop PPI: -9%

What do the screens show for `CCCC(=O)c1cc(O)c(O)cc1O`?
Tau filament bind: inconclusive; Pol III holo inh: inconclusive; TsaE inh: inactive; 15-hLO inh: 4µM*; Hsp90 Hop PPI: -7%

How did CN1[C@@H]2CC(OC(=O)[C@H](CO)c3ccccc3)C[C@@H]1[C@H]1O[C@H]12 (stereo partly drawn) do in these assays?
Tau filament bind: inconclusive; Pol III holo inh: -6%; TsaE inh: inactive; 15-hLO inh: 6%[25.6 µM]; Hsp90 Hop PPI: 2%

Results for COc1cccc(C2NC(C(=O)O)CCC2C)c1 (stereo not drawn) ?
15-hLO inh: 10%[11.4 µM]

How did O=C1[C@H]2[C@H]3[C@H](O)[C@H](O)C/C(=N/OCc4ccccc4)[C@H]3CC[C@@H]2C(=O)N1C1CCCCC1 do in these assays?
15-hLO inh: -1%[11.4 µM]

What do the screens show for `COc1ccc(NC(=O)Cc2nc3ccccc3[nH]2)cc1`?
Tau filament bind: -11%; Pol III holo inh: -2%; TsaE inh: inactive; 15-hLO inh: 11%; Hsp90 Hop PPI: -2%

How did CCc1cccc2nc3c(c([Si](C)(C)C)c12)Cn1c-3cccc1=O do in these assays?
Tau filament bind: 16µM*; Pol III holo inh: -13%; TsaE inh: inactive; Hsp90 Hop PPI: 18%

How did N#Cc1cc2nc(O)c(O)nc2cc1[N+](=O)[O-] do in these assays?
Tau filament bind: 40µM*!; Pol III holo inh: -4%; TsaE inh: inactive; 15-hLO inh: inconclusive; Hsp90 Hop PPI: -4%

What do the screens show for `CC(C)(C)n1nnnc1CN(Cc1ccco1)Cc1cc2cc3c(cc2[nH]c1=O)OCO3`?
Tau filament bind: -5%; Pol III holo inh: -3%; TsaE inh: inactive; 15-hLO inh: -11%; Hsp90 Hop PPI: 0%

What do the screens show for `Cc1sc2nc3ccc(N4CCCCC4)nn3c(=O)c2c1C`?
Tau filament bind: 26%; Pol III holo inh: -7%; TsaE inh: inactive; 15-hLO inh: -8%; Hsp90 Hop PPI: 1%

Results for CC/C=C\CC[C@H](O)C1=CCCCC1=O ?
15-hLO inh: 3%[11.4 µM]

What do the screens show for `CC1CCN(C(C(=O)Nc2ccc3c(c2)OCO3)c2ccccc2)CC1` (stereo not drawn)?
Tau filament bind: 16%; Pol III holo inh: -5%; TsaE inh: inactive; 15-hLO inh: 4%; Hsp90 Hop PPI: 1%

How did Cc1cc(NC(=O)CCCC(=O)NCc2cccs2)no1 do in these assays?
Tau filament bind: 164%; Pol III holo inh: inconclusive; TsaE inh: inactive; 15-hLO inh: 20µM*; Hsp90 Hop PPI: 1%

What do the screens show for `CC(=O)[C@@]1(O)CC[C@@H]2[C@@H]3CCC4=CC(=O)CC[C@@]4(C)[C@H]3CC[C@]21C`?
Tau filament bind: -1%; Pol III holo inh: 22%; TsaE inh: inactive; 15-hLO inh: -5%; Hsp90 Hop PPI: 0%

What do the screens show for `CC[C@@H](c1ccccc1)n1c(=O)n2n(c1=O)[C@H]1[C@H](O)[C@H]3O[C@@H]3/C(=N/OCC(C)C)[C@@H]1CC2`?
15-hLO inh: 7%[11.4 µM]

What do the screens show for `COc1ccc(OC)c(C2OCCC=CC2C)c1` (stereo not drawn)?
15-hLO inh: -2%[11.4 µM]

Results for Nc1nc(Cl)nc2c1ncn2[C@@H]1O[C@@H](COP(=O)(O)OP(=O)(O)OP(=O)(O)O)[C@@H](O)[C@H]1O ?
Tau filament bind: -10%; Pol III holo inh: 1%; TsaE inh: inactive; 15-hLO inh: 9%; Hsp90 Hop PPI: -3%

Results for COc1ccccc1-c1nc(N(C)Cc2ccco2)c2ccccc2n1 ?
Tau filament bind: 7.9µM*; Pol III holo inh: -3%; TsaE inh: inactive; 15-hLO inh: -22%; Hsp90 Hop PPI: -5%

Results for Cc1ccc2nc3ccc(N4CCCC4)nn3c(=O)c2c1 ?
Tau filament bind: -24%; Pol III holo inh: 0%; TsaE inh: inactive; 15-hLO inh: 25µM*; Hsp90 Hop PPI: -1%

How did CCCCc1nc2c(c3c1CC(C)OC3)CN(CCC(C)C)CC2 (stereo not drawn) do in these assays?
15-hLO inh: 4%[11.4 µM]

How did C[C@@]12CC[C@H]3[C@H](CC=C4C[C@@H](O)CC[C@@]43C)[C@@H]1CC[C@@H]2N(CCO)CCO do in these assays?
Tau filament bind: 15%[11.4 µM]; Pol III holo inh: -13%[11.4 µM]; TsaE inh: inactive; 15-hLO inh: 5%[11.4 µM]; Hsp90 Hop PPI: -1%[11 µM]

How did c1ccc(CNc2nc(-c3ccoc3)nc3ccccc23)cc1 do in these assays?
Tau filament bind: 16µM*; Pol III holo inh: 2%; TsaE inh: inactive; 15-hLO inh: -29%; Hsp90 Hop PPI: -8%

What do the screens show for `CC(=O)N[C@@H](CC(=O)O)C(=O)N[C@@H](CCC(=O)O)C(=O)O`?
Tau filament bind: -20%; Pol III holo inh: 20µM*!; TsaE inh: inactive; 15-hLO inh: -9%[25.6 µM]; Hsp90 Hop PPI: 2%

What do the screens show for `Cc1noc(C)c1COC(=O)CCOc1ccccc1`?
Tau filament bind: 19%; Pol III holo inh: 4%; TsaE inh: inactive; 15-hLO inh: 11%; Hsp90 Hop PPI: 7%

How did O=C1C=CC(=O)c2c1ccc1c2ccc2ccccc21 do in these assays?
Tau filament bind: 4µM*; Pol III holo inh: -11%[25.6 µM]; TsaE inh: inactive; 15-hLO inh: -6%[25.6 µM]; Hsp90 Hop PPI: -27%[26 µM]

What do the screens show for `CCCC(C(=O)NCc1ccco1)N(C(=O)CNS(=O)(=O)c1ccc(Cl)cc1)C1CCCC1` (stereo not drawn)?
Tau filament bind: -6%; Pol III holo inh: -12%; TsaE inh: inactive; 15-hLO inh: 25µM*; Hsp90 Hop PPI: -9%
